Screening data deposited in PubChem BioAssay by several laboratories.
Rows were chosen to be rich in hits. Some 11% of all compounds tested hit in one or more screens of this group.
WT yeast gro inh: growth inhibition of WT yeast, mitochondrial fusion screen; AID 1362; mitochondrial fusion phenotypic screen, WT strain; inhibition, % at 10 µM; 190,000 tested, 2.1% active; in the data active = inhibition above about 58%; tested in S. cerevisiae
Autophagy mod: autophagy modulation, high-content screen; AID 463193; calls only at 10 µM (by protocol); 190,000 tested, 0.98% active; MEF GFP-LC3 puncta imaging; test concentration mostly 10 µM;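 active = percentage of spot-positive cells more than 3 SD above its plate mean, without a fluorescence outlier flag or 80% toxicity; inconclusive = no clear call, values can overlap the other calls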;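 note: spot-positive cell cutoff set from DMSO-treated cells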
Lmaj promast: inhibitors of Leishmania major promastigote growth. Leishmania major promastigotes, resazurin fluorescence viability. inhibition, % at 10 µM. 200,000 tested, 9% active. AID 1063; in the data active = inhibition above about 50%;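 note: promastigotes grown with compound for 44 hours at 28 °C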
Insulin prom up: MIN6 insulin promoter up-regulation | z-score at 5 µM | 190,000 tested, 0.3% active | MIN6 insulin promoter-GFP reporter, high-content imaging; hits give high values;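 active = z-score above 3 at 5 µM with at least 500 cells counted in the well; inconclusive = wells under 500 cells, flagged as cytotoxic or low count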
INS promoter inh: TRM-6 insulin promoter activity inhibition. TRM-6 cells (human fetal islet line), insulin promoter-eGFP reporter, imaging; reporter expression induced with tamoxifen. inhibition, % at 2 µM. 130,000 tested, 0.9% active. AID 1273;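 active = inhibition above the mean plus 3 SD, with well images judged a real hit on visual review, cut at about 60% in these data, passing the limit was not always enough; inconclusive = inhibition over the cutoff but images rejected on review; inactive = inhibition not above the cutoff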
Active calls of the source: *; i = inactive; ? = inconclusive; nt = no result given; + = active, no number; ! = not active in a repeat.

SMILES	WT yeast gro inh	Autophagy mod	Lmaj promast	Insulin prom up	INS promoter inh
CN1C(=O)C(=Cc2c(OCc3cnc(Cl)s3)ccc3ccccc23)C(=O)N(C)C1=O	8.1	i	89.2*	0.63	nt
CCOC(=O)c1sc(N=Nc2c(O)[nH]c(=O)[nH]c2=O)c(C(=O)OCC)c1C	-253.1	i	59.0*	-0.45	33.3
COc1cc(OC)c(OC)cc1/C=C1/C(=O)NC(=O)N(Cc2ccccc2)C1=O	nt	nt	nt	-0.31	nt
C=CCN1C(=O)NC(=O)/C(=C/c2cnc(SC)nc2)C1=O	-21.3	i	-5.6	0.57	14.8
CCN1CCN(Cc2ccc(OC(F)(F)F)cc2)CC1	6.7	i	88.9*	0.9	-31.2
C(#CCN1CCCCC1)COCc1ccccc1	2.4	i	89.5*	0.33	nt
O=C1/C(=C\c2cc3c(cc2Br)OCO3)N2CCC1CC2	-6.5	i	63.4*	0.03	12.0
O=[N+]([O-])c1cc(F)c(N2CCCCCC2)cc1N1CCNCC1	9.8	i	100.6*	-0.25	nt
COc1ccc(OCC(=O)N2CCN(Cc3ccc4c(c3)OCO4)CC2)cc1	-4.1	i	63.6*	-0.16	nt
CCC(=O)OC1(Cc2ccc(CC)cc2)CC(C)N(C)CC1C (stereo not given)	nt	nt	nt	0	nt
O=C1C2CCN(CC2)C1Cc1ccc(OCc2ccccc2)cc1 (stereo not given)	21.9	i	100.1*	0.41	nt
Cc1cc(C=C2C(=O)N(C)C(=S)N(C)C2=O)c(C)n1-c1ccncc1	nt	nt	nt	0.01	nt
CCCCn1c(O)c(C(C)=NCCc2ccccc2)c(=O)[nH]c1=O	-5.3	i	7.3	1.29	-41.7
Cc1ccccc1-n1c(O)c(C(c2ccncc2)c2c(O)n(-c3ccccc3C)c(=O)[nH]c2=O)c(=O)[nH]c1=O	nt	nt	nt	0.3	nt
CCOc1c(Cl)cc(CNCCc2c[nH]c3ccccc23)cc1OC	33.6	i	42.2	-0.15	nt
Cc1ccsc1C(=O)C1CCCN(Cc2cnc(N3CCCC3)s2)C1 (stereo not given)	-0.8	i	-3.5	nt	nt
CCc1ccc(NC(=O)CN2CC(c3ccccc3)CC2=O)cc1 (stereo not given)	nt	nt	nt	1.05	nt
O=[N+]([O-])c1ccc(N2CCNCC2)cc1NCc1ccco1	-18.8	i	100.6*	-0.92	-8.1
COc1c(C)cc(C(=O)C2CCCN(Cc3cccc(C)n3)C2)cc1C (stereo not given)	22.4	i	33.3	-0.46	-30.4
Cc1ccc(NC(=O)CSc2nnc([C@@H](N)Cc3c[nH]c4ccccc34)o2)c(C)c1	-28.8	i	-5.5	1.07	15.4
CCCCOc1ccc(CCN)cc1Cl	14.0	i	89.5*	0.26	25.0
Cc1ccc(O)c(C(=O)c2cc(C(=O)NCc3ccccc3)c(=O)n(Cc3ccccc3)c2)c1	6.1	i	78.0*	-0.02	nt
FC(F)(F)c1ccc2c(c1)nnn2C1CCN(Cc2nnnn2Cc2ccccc2)CC1	11.4	i	-1.4	-0.64	-184.4
O=C1NC(=O)C2(Cc3ccccc3N3CCCC32)C(=O)N1Cc1ccccc1 (stereo not given)	-1.7	i	-3.2	0.2	-43.9
Cc1ccc(CN2CCCC(C(=O)c3cccc(C(F)(F)F)c3)C2)o1 (stereo not given)	15.3	i	46.7	-0.02	-75.0
SMILES	WT yeast gro inh	Autophagy mod	Lmaj promast	Insulin prom up	INS promoter inh
CC(C)OC(=O)c1c(N)n(CC2CCCO2)c2nc3ccccc3nc12 (stereo not given)	1.0	i	52.4*	-0.43	24.3
COc1cc(/C=C/[N+](=O)[O-])ccc1O	31.2	i	96.7*	0.25	4.8
COc1c(C)cc(C(=O)C2CCCN(C3CCOCC3)C2)cc1C (stereo not given)	-7.2	i	97.3*	0.6	nt
O=C1NC(=O)C2(Cc3c(nc4ccccn4c3=O)N3CCCCCC32)C(=O)N1Cc1ccccc1 (stereo not given)	15.2	i	96.7*	-0.36	nt
O=c1c2ccccc2nc(-c2ccc(-c3ccccc3)cc2)n1-c1ccncc1	2.3	i	72.8*	0.64	15.4
CC1(C)CC2(CCO1)NCCN1C(=O)CSC12 (stereo not given)	-1.9	i	-8.1	0.48	-31.2
CCC(=NCc1ccco1)c1c(O)n(-c2ccc(Cl)cc2)c(=O)[nH]c1=O	nt	nt	nt	0.03	nt
CN1CCN(Cc2ccc(N)cc2)CC1	6.8	i	-4.2	0.43	nt
C/C(=N\NP(=S)(c1ccccc1)c1ccccc1)c1ccc(O)cc1O	nt	nt	nt	-0.2	nt
Cc1nn(C)cc1/C=C1/CC2C3CC=C4CC(O)CCC4(C)C3CCC2(C)C1=O (stereo not given)	nt	i	5.2	nt	-144.4
CN1CCN(/N=C/c2c(O)n(CCC3=CCCCC3)c(=S)[nH]c2=O)CC1	nt	nt	nt	0.24	nt
COc1ccc(CCNCc2cccc(C(F)(F)F)c2)cc1OC	-2.1	i	7.6	-0.29	-46.1
CCCCCCn1c(N)c(C(=O)NCCN2CCOCC2)c2nc3ccccc3nc21	85.7*	i	-0.5	-0.33	nt
CCN(CC)c1ccc(CC2C(=O)N(C)C(=O)N(C)C2=O)cc1	-13.1	i	1.7	-0.22	nt
CCN(CC)c1ccc(N=Cc2c(O)n(Cc3ccccc3)c(=O)[nH]c2=O)cc1	-11.0	+!	-2.7	0.48	-10.5
O=C(COc1ccc(Cl)cc1)N1CCN(Cc2ccccc2)CC1	-15.0	i	39.2	-0.45	nt
COc1cc(C(=O)Nc2ccc(Br)cc2C(=O)c2ccccc2Cl)cc(OC)c1OC	0.7	i	50.9*	-0.47	-34.5
COc1ccc2cc(C(=O)C3CCCN(C4CCOCC4)C3)ccc2c1 (stereo not given)	4.7	i	99.2*	-0.63	nt
COc1ccc(CCNC(=O)c2c(N)n(CCN3CCOCC3)c3nc4ccccc4nc23)cc1OC	-14.1	i	100.4*	-1	-13.5
c1ccc2c(CNC3CCCCC3)c[nH]c2c1	10.8	i	31.4	-1.65	-4.2
O=C(c1ccc(C(F)(F)F)cc1)C1CCCN(Cc2ccncc2)C1 (stereo not given)	3.0	i	89.0*	-0.45	nt
COCCOC(=O)c1c(N)n(Cc2ccccc2)c2nc3ccccc3nc12	-30.8	i	38.7	0.04	nt
CC(=O)NC(Cc1ccc(N(CCCl)CCCl)cc1)C(=O)NC(CC(C)C)C(=O)O (stereo not given)	-5.6	i	-6.1	0.08	nt
CC(C)OP(=O)(OC(C)C)C(O)c1ccccc1F (stereo not given)	3.2	i	-8.7	-0.65	nt
CC(NCc1ccc(Cl)c(Cl)c1)C(O)c1ccccc1 (stereo not given)	25.0	i	91.1*	-0.45	0.0
Cc1ccc(Cn2nnnc2CN2CCC(n3nnc4cc(C(F)(F)F)ccc43)CC2)cc1	55.2	i	53.2*	-3.36	-22.9
CCOC(=O)C1=C(NC(=S)NC(=O)c2ccccc2)c2ccccc2CC12CCCC2	72.8*	i	13.2	0.08	23.3
CC(=O)Nc1ccccc1OP1(=O)COc2ccccc2OC1	-15.3	i	1.7	-0.67	76.9*
CCOc1ccc2nc(N=Nc3c(O)[nH]c(=S)[nH]c3=O)sc2c1	-2.1	i	-19.7	-0.32	nt
